In the library only some 19% were active in any assay of this set; here they are far more common.
TDP1 cell noCPT = qHTS for Inhibitors of human tyrosyl-DNA phosphodiesterase 1 (TDP1): qHTS in cells in absence of CPT. DT40 Tdp1-/- hTDP1 cells, no CPT, ATP luminescence, 48 h. AID 686978, 2013. Potency, µM (top dose mostly 46.2 µM), inactives show top-dose activity change, negative = growth inhibition, usual class: inhibitors. actives 15% (n = 420,000); note: potency is the fitted concentration of half-maximal effect; nearly all actives have a fitted effect of over 55% in size
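Seeded 400 DT40-hTDP1 cells/well (vehicle DMSO, no 20 nM CPT); pinned compounds; ≥48 hr at 37 °C; CellTiter-Glo luminescence as viability measure.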
HT1080NT lethal = qHTS for induction of synthetic lethality in tumor cells producing 2HG: qHTS for the HT-1080-NT fibrosarcoma cell line; HT-1080-NT fibrosarcoma viability, CellTiter-Glo ATP luminescence, 48 h; Potency, µM (series often up to 46.1 µM), without a hit: top-dose activity, negative = less viability, actives largely listed as cytotoxic; actives 1.6% (n = 360,000); AID 686970, 2013;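 note: NT is the 2HG producing partner of a matched IDH1 knockdown line; potency is the fitted concentration of half-maximal effect; 0% = DMSO-treated cells and -100% = media-only wells without cells; nearly all actives have a fitted effect of over 55% in size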
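750 cells/well, RPMI + 5% FBS; 2 h settle, compound pin-transfer, 48 h at 37 degrees C. CellTiter-Glo 10 min RT, luminescence. Normalized to DMSO and media-only wells.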
TDP1 cell CPT = qHTS for Inhibitors of human tyrosyl-DNA phosphodiesterase 1 (TDP1): qHTS in cells in presence of CPT; chicken DT40 Tdp1-/-;hTDP1 cells + 20 nM CPT, ATP luminescence, 48 h; Potency, µM (top dose mostly 46.2 µM), inactives show at the highest dose activity change, negative = growth inhibition, most hits filed as inhibitors; actives 12% (n = 420,000); note: potency is the fitted concentration of half-maximal effect; nearly all actives have a fitted effect of over 55% in size
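Chicken DT40 Tdp1-/- cells complemented with human TDP1, 400 cells/well, exposed to compounds plus 20 nM camptothecin for at least 48 h at 37 C; viability read as ATP content by CellTiter-Glo luminescence.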
IL1B secr inh = qHTS for Inhibitors of Inflammasome Signaling: IL-1-beta AlphaLISA Primary Screen | THP-1 LPS/ATP IL-1B secretion, AlphaLISA, 16 h; hits give low values | activity change, % at 57.5 µM | actives 4.7% (n = 360,000); in the data active = activity change below about -50%; inconclusive = mostly about -30% to -49%
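Secreted IL-1B measured by AlphaLISA bead assay after 16 h compound exposure of THP-1 cells; compounds (final up to 57.5 uM) added 1 h before LPS (250 ng/mL) and ATP (1.25 mM) stimulation; lower signal means less secretion.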
HT1080 IDH1KD tx = qHTS for induction of synthetic lethality in tumor cells producing 2HG: qHTS for the HT-1080-IDH1KD cell line. actives 2% (n = 360,000). HT-1080 IDH1 knockdown viability, ATP luminescence, 48 h. Potency, µM (series often up to 46.1 µM), inactives show top-dose activity, negative = toxicity, hits mostly cytotoxic;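 note: potency is the fitted concentration of half-maximal effect; 0% = DMSO wells and -100% = cell-free medium wells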
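Assay cells: HT-1080 with IDH1 knockdown, 750 per well, RPMI/5% FBS. Exposure: 48 h at 37 °C following 2 h pre-incubation. Read: CellTiter-Glo luminescence; fitted concentration-response, curve class assigned.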
Active calls of the source: *. Unless noted, calls come from the whole dose curve; as a rule, active = well fitted curve in the direction sought with a large enough effect; inconclusive = small, poorly fitted or top-dose-only effect, or another doubt; inactive = no such curve, though single readings can be large; an effect the other way counts as inactive or inconclusive. Unless noted, % is set by controls: 0 for no effect and ±100 for the full control effect.

`CC12CCC(=O)N1C(C(=O)Nc1ccc(Cl)c(Cl)c1)CS2` (stereo not drawn) gave TDP1 cell noCPT -26%, HT1080NT lethal -15%, TDP1 cell CPT 14%, IL1B secr inh -50* and HT1080 IDH1KD tx -20%.
`COc1ccccc1C(=O)OCc1cc(=O)n2nc(C3CCCCC3)sc2n1` gave TDP1 cell noCPT inconclusive and TDP1 cell CPT -10%.
`CCN(CC)Cc1nc2c(c(=O)[nH]1)C1(CCCCC1)Cc1ccccc1-2` gave TDP1 cell noCPT 18µM*, HT1080NT lethal 1%, TDP1 cell CPT 21µM*, IL1B secr inh -16 and HT1080 IDH1KD tx -5%.
For COC(=O)c1c(NC(=O)CCl)sc(C(=O)N2CCOCC2)c1C the results were TDP1 cell noCPT 5.2µM*, HT1080NT lethal 7.3µM*, TDP1 cell CPT inconclusive, IL1B secr inh -98* and HT1080 IDH1KD tx 18µM*.
Screening COc1ccc(/C=C2\SC(=S)N(CC3CCCO3)C2=O)cc1 (stereo not drawn) returned TDP1 cell noCPT -9%, HT1080NT lethal 4%, TDP1 cell CPT 16%, IL1B secr inh -12 and HT1080 IDH1KD tx 4%.
Screening O=C1C=CC(c2c[nH]c3ccccc23)CC1 (stereo not drawn) returned TDP1 cell noCPT 16µM*, HT1080NT lethal inconclusive, TDP1 cell CPT inconclusive, IL1B secr inh -108* and HT1080 IDH1KD tx inconclusive.
Screening C(=N\NC1=Nc2cccc3cccc1c23)/c1ccccc1 returned TDP1 cell noCPT inconclusive, HT1080NT lethal -2%, TDP1 cell CPT 7%, IL1B secr inh -1 and HT1080 IDH1KD tx -5%.
For CCc1ccc(-c2nc(CN3CCC(C(=O)NCc4ccc(F)cc4)CC3)c(C)o2)cc1 the results were TDP1 cell noCPT inconclusive, HT1080NT lethal -8%, TDP1 cell CPT inconclusive, IL1B secr inh -19 and HT1080 IDH1KD tx 3%.
`Cc1c(C(=O)NC2CC(C)(C)NC(C)(C)C2)oc2c(Cl)cccc12` gave TDP1 cell noCPT inconclusive, HT1080NT lethal -10%, TDP1 cell CPT -20%, IL1B secr inh -14 and HT1080 IDH1KD tx -21%.
For O=C(Nc1ccc(S(=O)(=O)NCc2cccnc2)cc1)c1ccccc1Cl the results were TDP1 cell noCPT 10µM*, HT1080NT lethal 1%, TDP1 cell CPT 13µM*, IL1B secr inh 2 and HT1080 IDH1KD tx -9%.
Screening COc1ccccc1/C=C/C1C(C(=O)OCC(C)C)=C(C)N=C2SCCC(=O)N21 (stereo not drawn) returned TDP1 cell noCPT 4%, HT1080NT lethal -21%, TDP1 cell CPT 2%, IL1B secr inh -69* and HT1080 IDH1KD tx -25%.
Screening COCCCNC(=O)c1cc2c(-c3ccc(Cl)cc3)nn(C)c2s1 returned TDP1 cell noCPT inconclusive, HT1080NT lethal -17%, TDP1 cell CPT inconclusive, IL1B secr inh 0 and HT1080 IDH1KD tx -16%.
NC(=O)Cn1c(-c2nonc2N)nc2ccccc21 was read as TDP1 cell noCPT 4%, HT1080NT lethal 14%, TDP1 cell CPT 1%, IL1B secr inh 3 and HT1080 IDH1KD tx 4%.
Cc1ccc(C(=O)N2CCC(Cc3ccccc3)CC2)cc1S(=O)(=O)N1CCOCC1 was read as TDP1 cell noCPT 9.2µM*, HT1080NT lethal -3%, TDP1 cell CPT inconclusive, IL1B secr inh -18 and HT1080 IDH1KD tx 4%.
For CC(C)(C)N1CC(C(=O)Nc2cccc(Cl)c2Cl)CC1=O (stereo not drawn) the results were TDP1 cell noCPT -7%, HT1080NT lethal -9%, TDP1 cell CPT 26%, IL1B secr inh -69* and HT1080 IDH1KD tx -1%.
Screening COc1ccc2sc(-c3ccc(SC)cc3)c(C#CCO)c2c1 returned TDP1 cell noCPT inconclusive, HT1080NT lethal inconclusive, TDP1 cell CPT 18µM*, IL1B secr inh 7 and HT1080 IDH1KD tx inconclusive.
CCc1nc2ccc(C(=O)NCCNC(C)=O)cn2c1N(C)Cc1ccc(OC)cc1 was read as TDP1 cell noCPT -10%, HT1080NT lethal 15%, TDP1 cell CPT -7%, IL1B secr inh -6 and HT1080 IDH1KD tx 7%.
`Cc1ccc2sc(N3CCN(C(=O)CCS(=O)(=O)c4ccc(F)cc4)CC3)nc2c1C` gave TDP1 cell noCPT 2.6µM* and TDP1 cell CPT 4.1µM*.
For COc1cccc(C2=NOC(C(=O)Nc3cccc(C(C)=O)c3)C2)c1OC (stereo not drawn) the results were TDP1 cell noCPT inconclusive, HT1080NT lethal 1%, TDP1 cell CPT inconclusive, IL1B secr inh -16 and HT1080 IDH1KD tx -3%.
For CCCOc1ccc(OCCNC2CCCC2)cc1 the results were TDP1 cell noCPT 16µM*, HT1080NT lethal -3%, TDP1 cell CPT -21%, IL1B secr inh -5 and HT1080 IDH1KD tx 0%.
`COc1ccc(OC)c(S(=O)(=O)N2CCC(c3nc4ccccc4[nH]3)CC2)c1` gave TDP1 cell noCPT inconclusive, HT1080NT lethal -1%, TDP1 cell CPT inconclusive, IL1B secr inh -11 and HT1080 IDH1KD tx -2%.
For CCOC(=O)C1CCCCN1C(=O)/C(=C/c1ccc(OC)cc1)c1ccc(OC)c(OC)c1 (stereo not drawn) the results were TDP1 cell noCPT inconclusive, HT1080NT lethal 10%, TDP1 cell CPT 18µM*, IL1B secr inh -11 and HT1080 IDH1KD tx 14%.
COc1ccc(CNc2ncncc2-c2cccc(NS(C)(=O)=O)c2)c(OC)c1 was read as TDP1 cell noCPT 6% and TDP1 cell CPT -10%.
Screening COc1ccc(C(=O)NCc2ccccc2OC)cc1 returned TDP1 cell noCPT -12%, HT1080NT lethal 19%, TDP1 cell CPT -1%, IL1B secr inh -6 and HT1080 IDH1KD tx 9%.
For C[C@H](CCC(=O)NCC(=O)O)C1CC[C@H]2C3CC[C@@H]4C[C@H](O)CC[C@]4(C)C3C[C@H](O)[C@]12C (stereo partly drawn) the results were TDP1 cell noCPT -1% and TDP1 cell CPT 0%.

High-throughput results deposited in PubChem by National Center for Advancing Translational Sciences (NCATS).
